Experimental data: PubChem BioAssay (Tox21)
Inconclusive results are not listed. The source made the active and inactive calls. Unless noted, the call rests on the fitted dose curve; in most records, active means well fitted curve in the direction sought with a large enough effect in the repeat runs; inconclusive means weak or mixed curves; inactive means no such curve, though single readings can be large; an effect the other way counts as inactive or inconclusive.

Assays:
[1] = target: Thyrotropin receptor (Homo sapiens) (UniProt P16473); experiment: qHTS assay to identify small molecule antagonists of the thyroid stimulating hormone receptor (TSHR) signaling pathway (AID 1259385; calls by dose curve; further: nearly all actives have a fitted effect of over 20% in size)
Method in brief: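 TSHR-HEK293 cells (800/well) plated 18 h, then compounds with Ro20-1724 and TSH at 1.5 ng/mL final, 30 min at room temperature. cAMP quantified by HTRF (cAMP-d2/anti-cAMP-cryptate, 1 h); 15 concentrations in triplicate.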

[2] = qHTS assay to identify small molecule agonists of the estrogen receptor alpha (ER-alpha) signaling pathway in the presence of an antagonist - cell viability counter screen (AID 1259386);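 further: series mostly up to about 92 µM; cells exposed to compounds for 22 h at 37 °C before the viability read; nearly all actives have a fitted effect of over 30% in size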
Method in brief: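 Cytotoxicity was measured in parallel with the ERE-luciferase agonist screen, in the same wells. The cells were VM7Luc4E2, which endogenously express ER-alpha, and treatment was with compounds plus 10.0nM ICI-182,780 for 22hr.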

[3] = target: Progesterone receptor (Homo sapiens) (UniProt P06401); experiment: qHTS assay to identify small molecule antagonists of the progesterone receptor (PR) signaling pathway (AID 1346795; active means well fitted inhibition curve with a large enough effect in the signal ratio in the repeat runs, not every such curve was filed as active; the % refers to the signal ratio)
Method in brief: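 Beta-lactamase reporter, HEK293T PR-UAS-bla line; 2% charcoal-stripped FBS; 6 hr pre-incubation, 37C/5% CO2. Compound + R5020 1 nM final, 16 hr. LiveBLAzer B/G FRET substrate, 2 hr RT; fluorescence intensity read.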

[4] = qHTS assay to identify small molecule agonists of the progesterone receptor (PR) signaling pathway - cell viability counter screen (AID 1346799; calls by dose curve; further: nearly all actives have a fitted effect of over 45% in size)
Method in brief: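 HEK293T PR-UAS-bla, 3,000 cells/well, 2% charcoal-stripped FBS; 6 h settle, compound 16 h at 37C/5% CO2; LiveBLAzer 2 h RT, then CellTiter-Glo 30 min RT, luminescence read.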

[5] = qHTS assay to identify small molecule agonists of the TGF-beta/Smad signaling pathway - cell viability counter screen (AID 1346829); further: top concentration of the series differs between compounds; nearly all actives have a fitted effect of over 45% in size
Method in brief: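 Same-well cytotoxicity: CellTiter-Glo added after the 2 hr room-temperature beta-lactamase substrate step, luminescence measured 30 min later; cells had 5 hr of compound at 37 C.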

[6] = qHTS assay to identify small molecule agonists of the TGF-beta/Smad signaling pathway (AID 1346859; active means well fitted activation curve with a large enough effect in the signal ratio in the repeat runs, not every such curve was filed as active; the % refers to the signal ratio; further: series mostly up to about 77 µM)
Method in brief: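 Read-out: fluorescence at 460 and 530 nm (405 nm excitation) after a 2 hr room-temperature incubation with beta-lactamase FRET substrate. SBE-bla HEK 293T cells had been treated with test compounds for 5 hr at 37 C.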

[7] = target: Thyrotropin-releasing hormone receptor (Homo sapiens) (UniProt P34981); experiment: qHTS assay to identify small molecule antagonists of the thyrotropin-releasing hormone receptor (TRHR) signaling pathway (AID 1346877; active means well fitted inhibition curve with a large enough effect in the repeat runs, not every such curve was filed as active; further: series mostly up to about 51 µM)
Method in brief: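 Antagonism is measured as suppression of the calcium response to 1 nM TRH in TRHR-HEK293 cells that have been dye-loaded for 2 h at 37 °C after overnight plating. Each compound is tested at 15 concentrations in triplicate.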

[8] = target: Thyrotropin-releasing hormone receptor (Homo sapiens) (UniProt P34981); experiment: qHTS assay to identify small molecule agonists of the thyrotropin-releasing hormone receptor (TRHR) signaling pathway (AID 1346891; calls by dose curve;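 further: HEK293 cells expressing TRHR with calcium dye readout; series mostly up to about 58 µM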)
Method in brief: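 HEK293/TRHR cells, 1500 per well, 18 h 37 °C; Ca dye 2 h 37 °C; pin-tool compound addition (agonist mode); kinetic fluorescence 3 min, 1 s reads; 15 concentrations, triplicate.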

[9] = Human pregnane X receptor (PXR) small molecule agonists, qHTS cell viability counter screen (AID 1346977); further: nearly all actives have a fitted effect of over 50% in size
Method in brief: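 Fluorescence read-out (CellTiter-Fluor) of viability in PXR-Luc HepG2 cells, multiplexed with the luciferase agonist read. Compounds in DMSO added after 5hr plating; 24hr total exposure at 37C, 5% CO2.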

[10] = Caspase-3/7 induction in HepG2 cells by small molecules, qHTS assay (AID 1346978); further: nearly all actives have a fitted effect of over 15% in size
Method in brief: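 Wild-type HepG2 cells, 2,000/well, settled 5 hr at 37 C and 5% CO2, then compound-treated for 17 hr; caspase-3/7 activity read by luminescent Caspase-Glo 3/7 after 30 min at room temperature.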

[11] = Caspase-3/7 induction in CHO-K1 cells by small molecules, qHTS cell viability counter screen (AID 1346979); further: nearly all actives have a fitted effect of over 35% in size
Method in brief: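 CHO-K1 wt, 1,500 cells/well; 5hr pre-incubation 37C/5% CO2; compound pin transfer (DMSO); 16hr exposure; CellTiter-Fluor added, 1hr, fluorescence read.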

[12] = Caspase-3/7 induction in CHO-K1 cells by small molecules, qHTS assay (AID 1346980); further: nearly all actives have a fitted effect of over 15% in size
Method in brief: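 Wild-type CHO-K1 cells exposed to compounds for 17hr at 37 C, 5% CO2. Caspase-3/7 activity then measured by Caspase-Glo 3/7 luminescence after 30min at room temperature.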

[13] = Caspase-3/7 induction in HepG2 cells by small molecules, qHTS cell viability counter screen (AID 1346981); further: series mostly up to about 92 µM; nearly all actives have a fitted effect of over 30% in size
Method in brief: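 Cell viability is measured as a cytotoxicity counter screen alongside the Caspase-Glo 3/7 readout in identical wells. Wild-type HepG2 cells are treated with test compounds for 16 hr at 37 C before CellTiter-Fluor addition and a 1-hr incubation.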

[14] = target: Nuclear receptor subfamily 1 group I member 2 (Homo sapiens) (UniProt O75469); experiment: Human pregnane X receptor (PXR) small molecule agonists, qHTS assay (AID 1346982); further: nearly all actives have a fitted effect of over 35% in size
Method in brief: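 Cells: HepG2 stably carrying PXR-Luc. Medium held 5% charcoal-stripped FBS. Compounds in DMSO added after 5 hr plating, incubated 24 hr, then luminescence quantified with ONE-Glo.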

[15] = target: Nuclear receptor subfamily 1 group I member 2 (Rattus norvegicus) (UniProt Q9R1A7); experiment: Rat pregnane X receptor (rPXR) activation by small molecules, qHTS assay (AID 1346983); settings: rPXR luciferase reporter cells, One-Glo luminescence, 24 h; stronger effect = higher value; further: nearly all actives have a fitted effect of over 20% in size
Method in brief: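 Cell-based rPXR activation assay: rPXR cells, 2,000 per well, rested 5hr at 37 C, then exposed to compounds in DMSO for 24 hr at 37 C. Luciferase activity read by One-Glo luminescence after 30 min at room temperature.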

[16] = target: Nuclear receptor subfamily 1 group I member 2 (Homo sapiens) (UniProt O75469); experiment: CYP3A4 induction through human pregnane X receptor (PXR) by small molecules, qHTS assay (AID 1346984); further: nearly all actives have a fitted effect of over 40% in size
Method in brief: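 Quantitative HTS in DPX-2 cells, i.e. HepG2 transfected with PXR response element and CYP3A4-promoter luciferase. Compounds in DMSO incubated 24hr at 37C; then P450-Glo CYP3A4 substrate, 3uM final, 3hr; One-Glo luminescence.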

[17] = target: Nuclear receptor subfamily 1 group I member 2 (Homo sapiens) (UniProt O75469); experiment: Human pregnane X receptor (PXR) activation by small molecules, qHTS assay (AID 1346985); further: nearly all actives have a fitted effect of over 40% in size
Method in brief: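 DPX-2 cells (HepG2 co-transfected with a PXR response element and a CYP3A4-promoter luciferase construct) were seeded at 2,000 per well, rested 5 hr at 37C, then exposed to DMSO-dissolved compounds for 24 hr. Activation was read as luciferase luminescence.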

[18] = qHTS assay to identify small molecule antagonists of the progesterone receptor (PR) signaling pathway - cell viability counter screen (AID 1346798); further: series mostly up to about 92 µM; nearly all actives have a fitted effect of over 50% in size
Method in brief: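 Luminescence readout (CellTiter-Glo, 30 min, RT) of viability in PR-UAS-bla HEK293T cells exposed to compound and R5020 agonist for 16 hr at 37C, 5% CO2; run in the same wells as the beta-lactamase reporter read.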

[19] = qHTS assay to identify small molecule antagonists of the TGF-beta/Smad signaling pathway - cell viability counter screen (AID 1346824); further: nearly all actives have a fitted effect of over 50% in size
Method in brief: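 SBE-bla HEK 293T cells, incubated overnight, then compound plus 0.25 ng/mL TGF-beta1 (stock added) for 5 hr at 37 C. Viability was read in the same wells by CellTiter-Glo luminescence after 30 min at room temperature.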
On the % scale 0 is the no-effect control and ±100 the full control effect.

Chain of Nuclear receptor subfamily 1 group I member 2 (Rattus norvegicus) (Q9R1A7 whole entry, looked up): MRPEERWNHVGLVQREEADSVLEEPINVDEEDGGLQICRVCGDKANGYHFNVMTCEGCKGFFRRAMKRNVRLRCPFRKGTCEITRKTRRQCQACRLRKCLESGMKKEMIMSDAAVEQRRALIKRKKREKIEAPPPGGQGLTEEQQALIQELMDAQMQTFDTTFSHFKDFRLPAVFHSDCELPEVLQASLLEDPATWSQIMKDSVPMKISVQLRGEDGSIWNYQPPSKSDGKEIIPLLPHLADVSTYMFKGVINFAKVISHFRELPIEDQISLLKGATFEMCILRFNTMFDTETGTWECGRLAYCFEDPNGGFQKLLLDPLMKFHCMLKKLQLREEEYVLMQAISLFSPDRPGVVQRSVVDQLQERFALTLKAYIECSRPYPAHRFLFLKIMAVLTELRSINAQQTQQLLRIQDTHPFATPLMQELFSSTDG
Chain of Thyrotropin-releasing hormone receptor (Homo sapiens) (P34981 whole entry, looked up): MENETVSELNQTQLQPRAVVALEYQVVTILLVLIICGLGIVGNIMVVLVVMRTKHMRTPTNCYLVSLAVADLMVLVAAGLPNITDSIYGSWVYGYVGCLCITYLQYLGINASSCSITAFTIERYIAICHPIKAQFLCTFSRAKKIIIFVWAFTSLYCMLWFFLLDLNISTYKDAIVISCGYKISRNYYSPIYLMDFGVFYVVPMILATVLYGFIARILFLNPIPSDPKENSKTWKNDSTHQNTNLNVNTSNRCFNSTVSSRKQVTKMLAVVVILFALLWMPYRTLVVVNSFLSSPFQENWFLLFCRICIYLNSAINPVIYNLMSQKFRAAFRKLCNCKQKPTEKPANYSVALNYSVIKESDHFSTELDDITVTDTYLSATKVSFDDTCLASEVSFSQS
Chain of Progesterone receptor (Homo sapiens) (P06401 whole entry, looked up): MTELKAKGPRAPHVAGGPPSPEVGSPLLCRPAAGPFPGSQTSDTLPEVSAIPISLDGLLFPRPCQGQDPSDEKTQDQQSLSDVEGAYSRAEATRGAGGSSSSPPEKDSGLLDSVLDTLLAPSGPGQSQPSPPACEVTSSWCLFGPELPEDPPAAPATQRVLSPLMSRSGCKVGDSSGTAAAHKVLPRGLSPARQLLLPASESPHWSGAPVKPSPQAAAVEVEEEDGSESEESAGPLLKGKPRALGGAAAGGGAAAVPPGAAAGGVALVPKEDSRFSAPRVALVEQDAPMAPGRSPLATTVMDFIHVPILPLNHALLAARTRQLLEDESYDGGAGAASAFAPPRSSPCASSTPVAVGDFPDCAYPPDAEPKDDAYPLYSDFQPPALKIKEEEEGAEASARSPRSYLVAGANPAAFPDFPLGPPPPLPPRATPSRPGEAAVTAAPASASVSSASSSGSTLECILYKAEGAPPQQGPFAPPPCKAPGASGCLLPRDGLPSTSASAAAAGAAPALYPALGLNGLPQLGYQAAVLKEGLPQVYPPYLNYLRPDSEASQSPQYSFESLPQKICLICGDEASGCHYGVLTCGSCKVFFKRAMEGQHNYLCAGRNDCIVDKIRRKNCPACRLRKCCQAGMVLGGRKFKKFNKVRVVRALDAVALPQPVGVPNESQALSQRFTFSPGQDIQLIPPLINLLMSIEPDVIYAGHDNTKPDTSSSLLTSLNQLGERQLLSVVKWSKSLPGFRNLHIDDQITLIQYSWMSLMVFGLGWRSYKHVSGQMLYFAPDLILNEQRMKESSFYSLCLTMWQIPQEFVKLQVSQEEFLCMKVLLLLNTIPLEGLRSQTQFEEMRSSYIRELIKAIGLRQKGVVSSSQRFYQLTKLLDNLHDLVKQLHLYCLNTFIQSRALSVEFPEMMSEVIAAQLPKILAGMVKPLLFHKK
Chain of Thyrotropin receptor (Homo sapiens) (P16473 whole entry, looked up): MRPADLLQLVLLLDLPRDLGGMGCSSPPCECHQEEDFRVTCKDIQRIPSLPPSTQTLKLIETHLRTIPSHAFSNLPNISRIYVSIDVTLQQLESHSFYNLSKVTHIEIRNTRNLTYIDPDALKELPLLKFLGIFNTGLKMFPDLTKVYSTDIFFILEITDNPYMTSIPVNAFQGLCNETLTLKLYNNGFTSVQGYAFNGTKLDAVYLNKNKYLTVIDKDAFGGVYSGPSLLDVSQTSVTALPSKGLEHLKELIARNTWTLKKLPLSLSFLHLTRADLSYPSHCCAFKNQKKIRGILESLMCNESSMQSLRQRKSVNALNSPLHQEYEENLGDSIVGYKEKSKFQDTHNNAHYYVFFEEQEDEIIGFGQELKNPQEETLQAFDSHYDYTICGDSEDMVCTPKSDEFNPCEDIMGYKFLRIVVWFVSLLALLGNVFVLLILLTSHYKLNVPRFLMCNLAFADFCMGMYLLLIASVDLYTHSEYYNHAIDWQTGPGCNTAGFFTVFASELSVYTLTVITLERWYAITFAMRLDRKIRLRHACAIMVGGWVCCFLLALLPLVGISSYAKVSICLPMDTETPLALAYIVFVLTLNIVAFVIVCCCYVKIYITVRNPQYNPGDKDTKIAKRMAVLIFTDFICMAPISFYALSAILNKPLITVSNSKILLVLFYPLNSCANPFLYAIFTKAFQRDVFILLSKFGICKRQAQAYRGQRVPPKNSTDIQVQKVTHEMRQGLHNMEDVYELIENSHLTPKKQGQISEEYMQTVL
Chain of Nuclear receptor subfamily 1 group I member 2 (Homo sapiens) (O75469 whole entry, looked up): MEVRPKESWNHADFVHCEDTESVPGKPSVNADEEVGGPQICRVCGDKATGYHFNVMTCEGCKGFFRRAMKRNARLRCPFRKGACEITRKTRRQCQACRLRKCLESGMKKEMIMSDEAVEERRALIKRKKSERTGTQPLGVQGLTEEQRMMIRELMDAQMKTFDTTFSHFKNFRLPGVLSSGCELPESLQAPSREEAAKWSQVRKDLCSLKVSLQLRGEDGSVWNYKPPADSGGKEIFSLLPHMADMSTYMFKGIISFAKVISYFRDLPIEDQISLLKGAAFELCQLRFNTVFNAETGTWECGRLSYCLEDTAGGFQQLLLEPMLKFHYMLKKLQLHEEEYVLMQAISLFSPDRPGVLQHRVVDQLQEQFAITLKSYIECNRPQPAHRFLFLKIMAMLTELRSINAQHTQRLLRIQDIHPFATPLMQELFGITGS

Cc1[nH]c(=O)c(C#N)cc1-c1ccc2nccn2c1
inactive: Potency [1] | Potency [2] | Potency [3] | Potency [4] | outcome [5] | outcome [6] | outcome [7] | outcome [8] | Potency [9] | Potency [10] | Potency [11] | outcome [12] | Potency [13] | Potency [14] | max activation [15] 0.264% | Potency [16] | Potency [17]

c1ccc([C@H]2CN3CCSC3=N2)cc1
inactive: Potency [1] | Potency [2] | Potency [3] | Potency [18] | Potency [19] | outcome [5] | outcome [6] | outcome [7] | outcome [8] | Potency [9] | Potency [10] | Potency [11] | outcome [12] | Potency [13] | Potency [14] | max activation [15] -1.7% | Potency [16] | Potency [17]

CC1(C)C(O)C(C)(C)C1O (stereo unspecified)
inactive: Potency [1] | Potency [2] | Potency [4] | Potency [19] | outcome [5] | outcome [6] | Potency [9] | Potency [10] | Potency [11] | outcome [12] | Potency [13] | Potency [14]

N=c1nc(N2CCCCC2)cc(N)n1O
inactive: Potency [1] | Potency [2] | Potency [3] | Potency [18] | Potency [4] | outcome [5] | outcome [6] | outcome [7] | outcome [8] | Potency [9] | Potency [10] | Potency [11] | outcome [12] | Potency [13] | Potency [14]

O=c1[nH]c(=O)n([C@H]2C[C@H](O)[C@@H](CO)O2)cc1I
inactive: Potency [1] | Potency [2] | Potency [3] | Potency [18] | Potency [19] | outcome [5] | outcome [6] | Potency [9] | Potency [10] | Potency [11] | outcome [12] | Potency [13] | max activation [15] 6.42%

O=C1NC(=O)[C@@]2(CCOc3ccc(F)cc32)N1
inactive: Potency [1] | Potency [2] | Potency [3] | Potency [18] | Potency [4] | outcome [5] | outcome [6] | Potency [9] | Potency [10] | Potency [11] | outcome [12] | Potency [13] | Potency [14] | max activation [15] -0.447% | Potency [16] | Potency [17]

Cc1sccc1Br
inactive: Potency [1] | Potency [2] | Potency [4] | Potency [19] | outcome [5] | outcome [6] | outcome [7] | outcome [8] | Potency [9] | Potency [10] | Potency [11] | outcome [12] | Potency [13] | Potency [14]

CCN(CC)CCNC(=O)c1cc(S(C)(=O)=O)ccc1OC
inactive: Potency [1] | Potency [2] | Potency [3] | Potency [4] | Potency [19] | outcome [5] | outcome [6] | outcome [7] | outcome [8] | Potency [9] | Potency [10] | outcome [12] | Potency [13] | Potency [14] | max activation [15] -2.45% | Potency [16] | Potency [17]

NS(=O)(=O)c1cc(C(=O)O)cc(N2CCCC2)c1Oc1ccccc1
inactive: Potency [1] | Potency [2] | Potency [18] | Potency [19] | outcome [6] | outcome [8] | Potency [9] | Potency [10] | Potency [11] | outcome [12] | Potency [13] | Potency [14] | max activation [15] 1.61% | Potency [16] | Potency [17]

COC(=O)NN
inactive: Potency [1] | Potency [2] | Potency [3] | Potency [18] | Potency [4] | outcome [5] | outcome [6] | outcome [7] | outcome [8] | Potency [9] | Potency [10] | Potency [11] | outcome [12] | Potency [13] | Potency [14]

CCOC(=O)CC(C)=O
inactive: Potency [1] | Potency [2] | Potency [3] | Potency [18] | Potency [4] | Potency [19] | outcome [5] | outcome [6] | Potency [9] | Potency [10] | Potency [11] | outcome [12] | Potency [13]

CCN1CCC[C@H]1CNC(=O)c1cc(S(N)(=O)=O)ccc1OC
inactive: Potency [1] | Potency [2] | Potency [3] | Potency [18] | Potency [4] | Potency [19] | outcome [6] | outcome [7] | outcome [8] | Potency [9] | Potency [10] | Potency [11] | Potency [13] | max activation [15] -2.59%

C=CCOCC(CC)(CO)COCC=C
inactive: Potency [1] | Potency [2] | Potency [18] | Potency [4] | Potency [19] | outcome [5] | outcome [6] | outcome [7] | outcome [8] | Potency [9] | Potency [10] | Potency [11] | outcome [12] | Potency [13] | Potency [14]

CC(C)NCC(O)c1ccc(NS(C)(=O)=O)cc1 (stereo unspecified)
inactive: Potency [1] | Potency [2] | Potency [3] | Potency [18] | Potency [4] | outcome [6] | outcome [7] | outcome [8] | Potency [9] | Potency [10] | Potency [11] | outcome [12] | Potency [13] | Potency [14] | max activation [15] -1.64% | Potency [16] | Potency [17]
